Results taken from ChEMBL document CHEMBL2218924, “A broad activity screen in support of a chemogenomic map for kinase signalling research and drug discovery” (Biochem J, 2013).

Molecular target: T1, cAMP-dependent protein kinase catalytic subunit PRKX (Homo sapiens) (UniProt P51817)
T1 sequence (whole entry): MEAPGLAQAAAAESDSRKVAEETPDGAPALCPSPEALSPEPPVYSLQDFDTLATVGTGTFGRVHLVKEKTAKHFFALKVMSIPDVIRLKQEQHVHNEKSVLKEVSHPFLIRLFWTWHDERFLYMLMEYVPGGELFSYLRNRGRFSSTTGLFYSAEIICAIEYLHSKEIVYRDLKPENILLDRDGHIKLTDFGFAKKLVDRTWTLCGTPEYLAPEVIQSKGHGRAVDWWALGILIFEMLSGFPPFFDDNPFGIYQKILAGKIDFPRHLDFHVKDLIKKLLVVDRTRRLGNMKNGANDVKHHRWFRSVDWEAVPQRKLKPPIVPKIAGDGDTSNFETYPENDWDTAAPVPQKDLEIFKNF
Conditions: at 10 µM

SMILES | residual activity [%]
O=S(=O)(NCCNC/C=C/c1ccc(Br)cc1)c1cccc2cnccc12 | 0
N#C/C(=C\c1ccc(O)c(O)c1)C(=O)NCc1ccccc1 | 70
CN([C@@H](Cc1ccc(OS(=O)(=O)c2cccc3cnccc23)cc1)C(=O)N1CCN(c2ccccc2)CC1)S(=O)(=O)c1cccc2cnccc12 | 62
O=C(Nc1nc2ccccc2n1CCN1CCOCC1)c1cccc([N+](=O)[O-])c1 | 86
COc1cc2c(cc1OC)-c1n[nH]c(Nc3cccc(F)c3)c1C2 | 101
N#C/C(=C1/Nc2ccccc2S1)c1ccnc(NCCc2cccnc2)n1 | 37
O=C1C(Cl)=C(N2C(=O)CCC2=O)C(=O)c2ccccc21 | 92
CCCCc1c(-c2ccc(O)cc2)[nH]c2nccnc12 | 100
O=C(Nc1ccc(Cl)cc1)c1ccccc1NCc1ccncc1 | 50
O=C(NC(NC(=S)Nc1ccc(F)c([N+](=O)[O-])c1)C(Cl)(Cl)Cl)C(c1ccccc1)c1ccccc1 (stereo not drawn) | 52
COc1ccc2c(c1)c(C1=C(c3c[nH]c4ccccc34)C(=O)NC1=O)cn2CCCN(C)C | 79
N#Cc1c(NC(=O)c2cccc3ccccc23)sc2c1CCCC2 | 84
O=C1NC(=O)C(c2cn(CCCn3ccnc3)c3ccccc23)=C1Nc1ccccc1 | 58
Oc1cccc(-c2nc(N3CCOCC3)c3oc4ncccc4c3n2)c1 | 92
CSc1nc(-c2ccc(F)cc2)c(-c2ccnc(NC(C)c3ccccc3)c2)[nH]1 (stereo not drawn) | 58
O=c1c(-c2ccc(F)cc2)c(-c2ccncc2)[nH]n1-c1ccc(Cl)cc1 | 71
COc1ccc(-c2cnc3c(-c4ccsc4)cnn3c2)cc1 | 93
O=C(c1cc2cc(O)ccc2[nH]1)c1cc2cc(O)ccc2[nH]1 | 34
COc1cc2nccc(Oc3ccc(NC(=O)Nc4cc(C)on4)c(Cl)c3)c2cc1OC | 59
O=C1Cc2c([nH]c3ccc([N+](=O)[O-])cc23)-c2ccccc2N1 | 53
CCOc1nc(NC(=O)Cc2cc(OC)ccc2OC)cc(N)c1C#N | 55
CCN1/C(=C/C(C)=O)Sc2ccc(OC)cc21 | 42
Nc1n[nH]c2nc3ccccc3nc12 | 84
CC(C)c1nn(-c2c(Cl)cccc2Cl)c2nc(Cc3ccc(OCCO)cc3)[nH]c(=O)c12 | 87
O=S(=O)(c1cccc2cnccc12)N1CCCNCC1 | 2
Fc1ccc(-c2nc3n(c2-c2ccncc2)CCS3)cc1 | 92

Molecular target: Protein-tyrosine kinase 2-beta (Homo sapiens) (UniProt Q14289)
Conditions: at 1 µM

Sequence of Protein-tyrosine kinase 2-beta (Homo sapiens) (Q14289 whole entry, looked up): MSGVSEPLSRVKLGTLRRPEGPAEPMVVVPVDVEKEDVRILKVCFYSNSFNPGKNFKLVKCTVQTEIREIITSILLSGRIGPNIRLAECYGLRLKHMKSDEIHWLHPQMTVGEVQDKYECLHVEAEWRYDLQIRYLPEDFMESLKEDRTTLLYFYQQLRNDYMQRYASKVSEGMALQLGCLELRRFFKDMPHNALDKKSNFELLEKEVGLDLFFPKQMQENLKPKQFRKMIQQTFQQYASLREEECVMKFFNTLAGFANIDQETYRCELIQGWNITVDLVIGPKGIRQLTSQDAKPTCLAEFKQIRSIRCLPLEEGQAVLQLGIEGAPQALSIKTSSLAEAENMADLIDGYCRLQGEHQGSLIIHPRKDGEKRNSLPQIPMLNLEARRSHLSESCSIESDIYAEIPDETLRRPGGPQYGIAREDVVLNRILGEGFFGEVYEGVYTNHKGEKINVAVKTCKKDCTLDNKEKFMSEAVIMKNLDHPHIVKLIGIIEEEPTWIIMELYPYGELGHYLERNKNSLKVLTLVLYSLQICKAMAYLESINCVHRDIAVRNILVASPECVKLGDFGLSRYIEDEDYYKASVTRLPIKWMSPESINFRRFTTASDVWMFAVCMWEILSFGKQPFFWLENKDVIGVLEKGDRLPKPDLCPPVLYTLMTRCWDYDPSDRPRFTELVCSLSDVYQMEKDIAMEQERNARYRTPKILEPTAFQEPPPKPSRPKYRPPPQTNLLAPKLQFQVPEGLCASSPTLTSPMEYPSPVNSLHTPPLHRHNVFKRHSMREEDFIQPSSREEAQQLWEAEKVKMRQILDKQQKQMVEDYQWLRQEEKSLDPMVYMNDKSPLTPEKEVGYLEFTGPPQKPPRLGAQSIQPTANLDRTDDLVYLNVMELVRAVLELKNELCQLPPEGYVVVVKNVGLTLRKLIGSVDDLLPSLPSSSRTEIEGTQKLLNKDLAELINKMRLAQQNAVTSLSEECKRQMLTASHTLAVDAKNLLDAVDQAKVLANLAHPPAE

SMILES | residual activity [%]
N#C/C(=C\c1ccc(O)c(O)c1)C(=O)NCc1ccccc1 | 146
c1ccc(-c2cnc(Nc3ccc(OCCN4CCCC4)cc3)s2)cc1 | 105
O=C(Nc1nc2ccccc2n1CCN1CCOCC1)c1cccc([N+](=O)[O-])c1 | 114
COc1cc2c(cc1OC)-c1n[nH]c(Nc3cccc(F)c3)c1C2 | 79
O=C1C(Cl)=C(N2C(=O)CCC2=O)C(=O)c2ccccc21 | 91
CCCCc1c(-c2ccc(O)cc2)[nH]c2nccnc12 | 54
O=C(Nc1ccc(Cl)cc1)c1ccccc1NCc1ccncc1 | 128
O=C1NC(=O)C(c2c[nH]c3ccccc23)=C1c1c[nH]c2ccccc12 | 97
COc1ccc2c(c1)c(C1=C(c3c[nH]c4ccccc34)C(=O)NC1=O)cn2CCCN(C)C | 116
NC(=O)c1cccc(-c2cc(Nc3ccc(OC(F)(F)F)cc3)ncn2)c1 | 128
O=C1NC(=O)C(c2cn(CCCn3ccnc3)c3ccccc23)=C1Nc1ccccc1 | 121
Oc1cccc(-c2nc(N3CCOCC3)c3oc4ncccc4c3n2)c1 | 142
COc1ccc(-c2cnc3c(-c4ccsc4)cnn3c2)cc1 | 136
O=C(c1cc2cc(O)ccc2[nH]1)c1cc2cc(O)ccc2[nH]1 | 68
COc1cc2nccc(Oc3ccc(NC(=O)Nc4cc(C)on4)c(Cl)c3)c2cc1OC | 34
O=C1Cc2c([nH]c3ccc([N+](=O)[O-])cc23)-c2ccccc2N1 | 45
O=c1cc(N2CCOCC2)oc2c(-c3ccccc3)cccc12 | 127
CC(C)c1nn(-c2c(Cl)cccc2Cl)c2nc(Cc3ccc(OCCO)cc3)[nH]c(=O)c12 | 109

Molecular target: Protein-tyrosine kinase 2-beta (Homo sapiens) (UniProt Q14289)
Conditions: at 10 µM

SMILES | residual activity [%]
N#C/C(=C\c1ccc(O)c(O)c1)C(=O)NCc1ccccc1 | 101
c1ccc(-c2cnc(Nc3ccc(OCCN4CCCC4)cc3)s2)cc1 | 43
O=C(Nc1nc2ccccc2n1CCN1CCOCC1)c1cccc([N+](=O)[O-])c1 | 86
COc1cc2c(cc1OC)-c1n[nH]c(Nc3cccc(F)c3)c1C2 | 32
N#C/C(=C1/Nc2ccccc2S1)c1ccnc(NCCc2cccnc2)n1 | 58
CCCCc1c(-c2ccc(O)cc2)[nH]c2nccnc12 | 26
O=C(Nc1ccc(Cl)cc1)c1ccccc1NCc1ccncc1 | 74
O=C1NC(=O)C(c2c[nH]c3ccccc23)=C1c1c[nH]c2ccccc12 | 28
COc1ccc2c(c1)c(C1=C(c3c[nH]c4ccccc34)C(=O)NC1=O)cn2CCCN(C)C | 32
NC(=O)c1cccc(-c2cc(Nc3ccc(OC(F)(F)F)cc3)ncn2)c1 | 95
O=C1NC(=O)C(c2cn(CCCn3ccnc3)c3ccccc23)=C1Nc1ccccc1 | 81
Oc1cccc(-c2nc(N3CCOCC3)c3oc4ncccc4c3n2)c1 | 95
CSc1nc(-c2ccc(F)cc2)c(-c2ccnc(NC(C)c3ccccc3)c2)[nH]1 (stereo not drawn) | 85
COc1ccc(-c2cnc3c(-c4ccsc4)cnn3c2)cc1 | 94
O=C(c1cc2cc(O)ccc2[nH]1)c1cc2cc(O)ccc2[nH]1 | 20
COc1cc2nccc(Oc3ccc(NC(=O)Nc4cc(C)on4)c(Cl)c3)c2cc1OC | 8
O=C1Cc2c([nH]c3ccc([N+](=O)[O-])cc23)-c2ccccc2N1 | 38
Nc1n[nH]c2nc3ccccc3nc12 | 92
CC(C)c1nn(-c2c(Cl)cccc2Cl)c2nc(Cc3ccc(OCCO)cc3)[nH]c(=O)c12 | 99
